Experimental data reported in PubChem BioAssay AID588664 (The Scripps Research Institute Molecular Screening Center, 2011).
Hit rate of the full screen: of about 360,000 compounds, about 1,400 (0.39%) were called active. The sample holds actives, similar compounds and a random draw of the others, so the mix is not that of the screen. Rule as the data show it: active = inhibition above about 5% (passing the limit was not always enough); inactive = the rest.

molecular target: Tyrosine-protein kinase ABL1 (Homo sapiens) + Ras and Rab interactor 1 (Homo sapiens) (UniProt P00519+Q13671); test: inhibitors of Rin1-Abl protein binding, primary screen, biochemical, TR-FRET (AID 588664); conditions: at 7.35 µM, hits give high values
Sequence (P00519 whole entry, looked up): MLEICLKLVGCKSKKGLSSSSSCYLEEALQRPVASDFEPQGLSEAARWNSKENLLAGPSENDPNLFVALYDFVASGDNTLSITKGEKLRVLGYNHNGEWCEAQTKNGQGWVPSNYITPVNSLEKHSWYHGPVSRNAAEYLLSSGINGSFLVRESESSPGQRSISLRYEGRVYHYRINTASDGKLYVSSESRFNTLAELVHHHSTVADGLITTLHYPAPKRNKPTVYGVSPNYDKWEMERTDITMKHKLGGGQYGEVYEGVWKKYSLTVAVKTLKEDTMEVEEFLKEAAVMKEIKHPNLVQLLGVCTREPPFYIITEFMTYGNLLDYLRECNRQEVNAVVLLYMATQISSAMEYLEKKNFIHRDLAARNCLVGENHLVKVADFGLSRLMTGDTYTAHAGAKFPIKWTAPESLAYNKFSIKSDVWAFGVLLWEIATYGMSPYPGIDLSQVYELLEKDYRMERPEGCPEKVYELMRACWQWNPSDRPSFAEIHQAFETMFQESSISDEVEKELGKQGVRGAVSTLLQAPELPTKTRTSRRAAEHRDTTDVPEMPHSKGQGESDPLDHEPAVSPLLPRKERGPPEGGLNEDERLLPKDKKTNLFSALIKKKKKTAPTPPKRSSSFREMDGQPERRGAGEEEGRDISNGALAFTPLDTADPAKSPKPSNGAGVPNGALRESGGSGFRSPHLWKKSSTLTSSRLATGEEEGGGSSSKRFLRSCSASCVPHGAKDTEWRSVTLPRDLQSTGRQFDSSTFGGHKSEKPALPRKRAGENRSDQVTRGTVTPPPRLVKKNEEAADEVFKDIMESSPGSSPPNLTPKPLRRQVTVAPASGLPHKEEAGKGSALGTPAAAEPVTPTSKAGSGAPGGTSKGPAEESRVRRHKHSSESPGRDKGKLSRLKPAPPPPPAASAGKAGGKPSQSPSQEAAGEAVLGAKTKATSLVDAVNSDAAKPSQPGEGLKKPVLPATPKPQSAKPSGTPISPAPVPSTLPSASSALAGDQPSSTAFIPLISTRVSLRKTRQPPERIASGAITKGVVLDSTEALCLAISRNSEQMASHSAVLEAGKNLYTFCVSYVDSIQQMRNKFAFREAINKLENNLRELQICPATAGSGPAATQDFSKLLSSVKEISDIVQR
Sequence (Q13671 whole entry, looked up): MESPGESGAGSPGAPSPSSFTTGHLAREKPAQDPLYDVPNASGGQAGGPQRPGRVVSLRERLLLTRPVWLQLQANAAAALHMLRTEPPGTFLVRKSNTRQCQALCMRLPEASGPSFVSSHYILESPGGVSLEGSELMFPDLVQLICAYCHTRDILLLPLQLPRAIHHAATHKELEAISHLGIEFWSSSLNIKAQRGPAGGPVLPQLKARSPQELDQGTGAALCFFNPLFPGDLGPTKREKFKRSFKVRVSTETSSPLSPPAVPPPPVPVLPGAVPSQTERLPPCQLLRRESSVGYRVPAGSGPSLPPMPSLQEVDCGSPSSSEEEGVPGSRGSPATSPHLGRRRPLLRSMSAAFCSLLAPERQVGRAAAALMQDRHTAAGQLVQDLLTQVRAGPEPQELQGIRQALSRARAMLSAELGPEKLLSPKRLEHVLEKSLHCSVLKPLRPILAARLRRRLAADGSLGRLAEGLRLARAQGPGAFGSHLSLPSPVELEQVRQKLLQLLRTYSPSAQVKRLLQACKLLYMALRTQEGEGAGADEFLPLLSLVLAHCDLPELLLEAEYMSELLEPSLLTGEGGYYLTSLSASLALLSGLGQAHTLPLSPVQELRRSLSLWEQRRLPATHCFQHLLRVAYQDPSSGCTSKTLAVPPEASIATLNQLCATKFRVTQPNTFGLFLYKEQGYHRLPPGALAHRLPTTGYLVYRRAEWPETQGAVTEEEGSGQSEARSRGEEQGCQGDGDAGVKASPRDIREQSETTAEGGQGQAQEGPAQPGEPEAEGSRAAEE

SMILES | inhibition
Cc1c(CCC(=O)O)c(=O)oc2c(C)c(OCc3ccccc3Cl)ccc12 | 1.81% (inactive)
COc1ccc(NC(=O)C2CCC(CNS(=O)(=O)c3csc(C(N)=O)c3)CC2)cc1OC (configuration not stated) | -0.76% (inactive)
CN(C)c1ccc(N/C=C/C(=O)C(F)(F)F)cc1 | 7.5% (active)
Cc1nn(CC#N)c(=O)n1N(C)c1ncc(C(F)(F)F)cc1Cl | 2.69% (inactive)
CCOC(=O)C1CCCN(C(=O)c2ccc(C)c(S(=O)(=O)N3CCCCC3)c2)C1 (configuration not stated) | 2.16% (inactive)
COc1ccccc1NC(=O)CSc1nnc(-c2ccoc2C)n1CCc1ccccc1 | 4.08% (inactive)
CC(=O)c1cccc(NC(=O)C2CCN(C(=O)c3ccccc3Cl)CC2)c1 | -0.65% (inactive)
CCc1ccc(CN(C)C(C)C(=O)Nc2ccc(S(=O)(=O)N3CCCC3)cc2)cc1 (configuration not stated) | 12.4% (active)
COC(=O)c1ccc(NC(=O)CN(c2ccc(C)cc2)S(=O)(=O)c2c(C)n[nH]c2C)cc1 | 3.33% (inactive)
CN(C(=O)c1ccc(NC(=O)Cc2cccc(NC(=O)C3CCN(C(=O)c4ccccc4)CC3)c2)cc1)C1CC1 | 16.1% (active)
O=C1NC[C@@H](c2ccccc2)OC(=O)[C@H](Cc2ccc(F)cc2)CC/C=C/C[C@H]1CC(=O)N(CCO)Cc1ccccc1 | -0.64% (inactive)
CN(CC(=O)NCCc1ccc(S(N)(=O)=O)cc1)CC(=O)Nc1ccc(Cl)cc1 | 2.85% (inactive)
CCOC(=O)N1CCN(C(=O)C2CCCN(c3ncnc4c3sc3cccc(F)c34)C2)CC1 (configuration not stated) | 6.58% (active)
COc1ccccc1C(=O)N1CCNC(=O)C1CC(=O)Nc1ccc(Cl)cc1 (configuration not stated) | 4.11% (inactive)
O=C(C=CC(=O)Nc1ccc(F)cc1F)Nc1ccc(F)cc1F | -1.65% (inactive)
O=C(c1ccc(-n2cnnn2)cc1)N1CCN(C(c2ccccc2)c2ccccc2)CC1 | 1.41% (inactive)
CCOC(=O)c1cn[nH]c1NC(=S)Nc1ccccc1 | -0.64% (inactive)
O=C(NC(=S)Nc1ccc(S(=O)(=O)Nc2ncccn2)cc1)c1cccc(Br)c1 | -0.5% (inactive)
CNC1(c2nnnn2-c2c(C)cccc2C)CCOC(C)(C)C1 (configuration not stated) | -2.89% (inactive)

SMILES | inhibition
Fc1cccc(Cl)c1COc1ccc(-c2nnco2)cc1 | 0.01% (inactive)
O=C(Cn1cnc2cc([N+](=O)[O-])ccc2c1=O)NC(=O)NCc1ccccc1 | -4.46% (inactive)
CC(C)CNS(=O)(=O)c1ccc(C(=O)Nc2ccc3c(c2)OCO3)cc1 | 12.8% (active)
OCCNc1nc2ccccc2n1-c1ncnc2sc3c(c12)CCC3 | -1.62% (inactive)
Cc1ccccc1N1CCN(CC(=O)NCc2ccc(Cl)cc2)CC1 | 1.14% (inactive)
Cc1ccc(C2CC(c3cccc(Br)c3)n3nc(N)nc3N2)cc1 (configuration not stated) | 1.76% (inactive)
C=CCN(C(=O)Cn1ncc2c1-c1cc(C)ccc1OC2)c1ccccc1 | 2.13% (inactive)
CC(C)CCC(=O)Nc1cc(S(=O)(=O)N2CCOCC2)ccc1N1CCCC1 | -1.79% (inactive)
CS(=O)(=O)N1CCN(C(=O)CSc2ccccc2)CC1 | 2.46% (inactive)
C[C@H](NC(=O)[C@@H]1Cc2ccccc2CN1C(=O)OC(C)(C)C)C(=O)NC1CCCC1 | -1% (inactive)
CCCCN(CC)CCNC(=O)c1[nH]c(C)c(C(C)=O)c1C | 6.51% (inactive)
c1ccc(Cc2nn3c(Cn4cnc5ccccc54)nnc3s2)cc1 | 6.72% (inactive)
CCOc1ccc(N(CC)S(=O)(=O)c2cccc3nsnc23)cc1 | -2.8% (inactive)
CNC(=S)NNC(=O)c1ccc(N(C)C)cc1 | 0.47% (inactive)
CCOc1ccccc1NC(=O)COc1ccc(S(=O)(=O)N2CCCC2)cc1 | 2.38% (inactive)
COC(=O)c1ccc(COC(=O)C2CCN(S(=O)(=O)c3c(Cl)cccc3Cl)CC2)o1 | 15.2% (active)
COc1cc(C(=O)N/C(=C\c2cn(C)c3ccccc23)C(=O)N2CCOCC2)cc(OC)c1OC | 3.65% (inactive)
O=C(COc1ccc([N+](=O)[O-])cc1)Nc1cccc(C(=O)Nc2ccccc2C(=O)O)c1 | 2.02% (inactive)
Cc1cccc(N)c1SC1CCCCC1O (configuration not stated) | -2.16% (inactive)

SMILES | inhibition
COc1ccc(N2C(=O)C3CCCN3C2c2cccs2)cc1 (configuration not stated) | 7.79% (active)
Cc1cccc(OCc2nnc(SCc3nc4cc(C(F)(F)F)ccc4c(=O)[nH]3)o2)c1 | 4.23% (inactive)
Cc1cc(C)c(C(N)=O)c(Cl)n1 | -1.52% (inactive)
Cc1c(CC(=O)N2CCN(C(=O)C3COc4ccccc4O3)CC2)c(=O)oc2c(O)c(O)ccc12 (configuration not stated) | 9.84% (active)
COc1cc2c(cc1CNC[C@H]1O[C@@H](n3cnc(C(N)=O)n3)[C@H](O)[C@@H]1O)OCO2 | -2.98% (inactive)
Cc1ccc(S(=O)(=O)NCCC(=O)NNC(=O)C2COc3ccccc3O2)cc1 (configuration not stated) | -0.47% (inactive)
Cc1nn(Cc2ccccc2)c(C)c1C(=O)N1CCN(CC(=O)Nc2ccccc2Cl)CC1 | 2.44% (inactive)
CCOCCCNC(=S)Nc1ccc2nc(N3CCN(CC)CC3)cc(C)c2c1 | -3.64% (inactive)
CN(CC(=O)Nc1ccc(S(=O)(=O)N2CCCC2)cc1)Cc1ccc(Cl)c(Cl)c1 | -4.78% (inactive)
C=CCn1cc(C(=O)NCc2ccc(Cl)cc2)c(=O)c2cc(S(=O)(=O)N(CC)CC)ccc21 | 6.23% (active)
CCOc1c2ccc(C(=O)NCc3ccc(OC(F)(F)F)cc3)cc2nn1C | 3.17% (inactive)
CCOC(=O)N1CCN(Cc2oc(CO)cc(=O)c2O)CC1 | 1.56% (inactive)
CCOC(=O)N1CCN(C(=O)C2CCN(c3ncnc4c3sc3cccc(F)c34)CC2)CC1 | 18.2% (active)
Cc1ccccc1CN1CCN(CC(=O)NCc2ccccn2)C1=O | -1.59% (inactive)
COc1ccc(CNC(=O)C2CCCC2)cc1 | -1.61% (inactive)
COC(=O)c1ccccc1OCC(=O)N1CCN(c2ccc(Cl)cc2)CC1 | 3.93% (inactive)
Cc1ccccc1C(=O)N1CCC(C(=O)Nc2ccc(S(=O)(=O)N(C)C(C)C)cc2)CC1 | 14.6% (active)
COc1cc(C(=S)N2CCOCC2)ccc1O | 11% (active)
CCOC(=O)N1CCN(C(=O)C2CCN(S(=O)(=O)c3cc(Cl)ccc3OCC)CC2)CC1 | 3.03% (inactive)
